Assay results reported in PubChem BioAssay AID1159580 (chemical genetic matrix, 2015).
Among all 5,500 compounds or so, about 2,000 (36%) were called active. Roughly 18% stayed inconclusive and do not appear here. This is one part of the list. Values without a mark were called inactive. Rule as the data show it: active = normalized growth mostly below about 0.91 (no sharp cut-off); inconclusive = no clear call, values can overlap the other calls; inactive = mostly above about 0.92.

Assay: chemical genetic growth profiling, strain panel (AID 1159580);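 also: tested at 20 µM; growth read once vehicle control cultures reached saturation at 30 °C; 1 = growth at the plate median or of vehicle wells; lower values mean less growth of the strain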
Conditions: S. cerevisiae deletion strains, growth OD

O=C(NC1CCN(Cc2ccc(Cl)c(Cl)c2)CC1)c1ccccc1
normalized growth (locus YAL013W, strain DEP1, hits give low values): 1.01
normalized growth (locus YBR229C, strain ROT2, hits give low values): 1
normalized growth (locus YDL101C, strain DUN1, hits give low values): 0.996
normalized growth (locus YDR150W, strain NUM1, hits give low values): 0.977
normalized growth (locus YEL061C, strain CIN8, hits give low values): 0.946
normalized growth (locus YGR078C, strain PAC10, hits give low values): 1.01
normalized growth (locus YGR229C, strain SMI1, hits give low values): 1
normalized growth (locus YHR030C, strain SLT2, hits give low values): 0.641 (active)
normalized growth (locus YHR087W, strain rtc3, hits give low values): 0.987
normalized growth (locus YJR043C, strain POL32, hits give low values): 1.01
normalized growth (locus YJR075W, strain HOC1, hits give low values): 1.02
normalized growth (locus YKL190W, strain CNB1, hits give low values): 1
normalized growth (locus YLR039C, strain RIC1, hits give low values): 0.94
normalized growth (locus YLR058C, strain SHM2 (second series), hits give low values): 1.01
normalized growth (locus YLR085C, strain ARP6, hits give low values): 0.86
normalized growth (locus YLR262C, strain YPT6, hits give low values): 0.825
normalized growth (locus YML094W, strain GIM5, hits give low values): 0.889
normalized growth (locus YMR219W, strain ESC1, hits give low values): 0.992
normalized growth (locus YMR263W, strain SAP30, hits give low values): 0.998
normalized growth (locus YNL153C, strain GIM3, hits give low values): 0.988
normalized growth (locus YNL298W, strain CLA4 (second series), hits give low values): 0.986
normalized growth (locus YNL322C, strain KRE1, hits give low values): 1
normalized growth (locus YNR030W, strain Alg12, hits give low values): 0.96
normalized growth (locus YOL006C, strain TOP1, hits give low values): 0.683 (active)
normalized growth (locus YPL055C, strain LGE1, hits give low values): 0.995
normalized growth (locus YPL241C, strain CIN2, hits give low values): 0.93
normalized growth (locus YPR135W, strain CTF4, hits give low values): 0.783
